In all, about 69,000 compounds went through this assay and about 8,600 (12%) showed an effect of 50% or more. Many of the other results were omitted from the sample, so strong results are more common in it than they were.
Each compound was assayed on Plasmodium berghei (assay: Screen against P. berghei liver stage (PbLuc), transformed with Luciferase, at 10uM). Conditions: tested at 10 uM.
Format: functional, HepG2

**Q.** With `Cc1ccc(C(=O)N2CC(C(N)=O)O[C@H](C)C2)c(F)c1` (stereo not given in full) as the compound, how does the INHIBITION read?
**A.** -110%

**Q.** `CN(Cc1ccc(C#N)cc1)Cc1noc(C(C)(C)C)n1` was tested. Which INHIBITION did it give?
**A.** 53.5%

**Q.** `O=C(CCc1ccsc1)NCC1CCN(C2CC2)C1` (stereo not given) was tested. Which INHIBITION did it give?
**A.** 22.8%

**Q.** `O=S(=O)(C1CC1)N1CCC2(COCc3cnc(N4CCOCC4)nc32)C1` (stereo not given) was tested. Which INHIBITION did it give?
**A.** -8.69%

**Q.** `CC(C)c1nnsc1CNC(=O)C1CCN(C(=O)C2CCC2)CC1` was tested. Which INHIBITION did it give?
**A.** 44.6%

**Q.** `Cc1nc(N2CCOCC2)nc2c1CCN(Cc1cccnc1)CC2` was tested. Which INHIBITION did it give?
**A.** 4.92%

**Q.** Which INHIBITION does the source give for `CCc1cnc(N2CCC3(CC(=O)N(Cc4csc(C)n4)C3)C2)nc1` (stereo not given) here?
**A.** 34.4%

**Q.** Which INHIBITION does the source give for `O=C(c1ccnnc1)N1C[C@H]2CCC[C@@]2(COCc2ccccn2)C1` here?
**A.** 31.1%

**Q.** For `Cc1ccccc1-n1cc(CN(C)C(=O)CC2C(=O)NCCN2C)cn1` (stereo not given), which INHIBITION is on record?
**A.** 42.3%

**Q.** `CCN(C)c1ncnc2c1CCN(CC1CCOC1)CC2` (stereo not given) was tested. Which INHIBITION did it give?
**A.** 55.5%

**Q.** How did the INHIBITION turn out when `Cc1noc(C)c1-c1cccc(C2CCN(CC(=O)N(C)C)CC2)n1` was run?
**A.** 8%

**Q.** With `O[C@@H]1CN(Cc2cc(Cl)cc3cccnc23)C[C@@H]1O` as the compound, how does the INHIBITION read?
**A.** 51.3%

**Q.** Which INHIBITION does the source give for `CN(CC(F)(F)F)C(=O)Cn1cc(NC(=O)C(C)(C)C)cn1` here?
**A.** -0.551%

**Q.** Which INHIBITION does the source give for `CCNC(=O)CCC(=O)N1CCC(Oc2cc(C)ccc2C)CC1` here?
**A.** 14.9%

**Q.** `Cc1cnn(CC2CCCN2C(=O)c2c(F)cccc2Cl)c1` (stereo not given) was tested. Which INHIBITION did it give?
**A.** -59.4%

**Q.** For `CN(C(=O)c1ccc(-n2ncc(C#N)c2N)cc1)C1CCCC1`, which INHIBITION is on record?
**A.** -8.11%

**Q.** With `O=C(c1cnc(-c2cnccn2)s1)N1CCCC(n2cccn2)C1` (stereo not given) as the compound, how does the INHIBITION read?
**A.** 10%

**Q.** For `Cc1c(C(C)Nc2ncnc3sccc23)cnn1C` (stereo not given), which INHIBITION is on record?
**A.** 55.5%

**Q.** Which INHIBITION does the source give for `Cc1csc(CCCNC(C)CC(=O)Nc2ccc(F)cc2)n1` (stereo not given) here?
**A.** 40%

**Q.** `CCCc1cc(C(=O)N(C)Cc2ccc(OC)c3ncccc23)n(C)n1` was tested. Which INHIBITION did it give?
**A.** 67.9%

**Q.** `O=S(=O)(NCC1CCCN(Cc2ccccc2F)C1)C1CC1` (stereo not given) was tested. Which INHIBITION did it give?
**A.** 11.5%

**Q.** Which INHIBITION does the source give for `O=C(CC1CC1)N1CC[C@H]2[C@@H]1CCC(=O)N2c1cccnc1` here?
**A.** 58.6%

**Q.** With `FC(F)(F)c1[nH]nc2c1CN(Cc1ccccc1)CC2` as the compound, how does the INHIBITION read?
**A.** 84.2%

**Q.** With `Cc1ccc([C@]2(O)CC[C@H]3CN(Cc4ccc(Cl)cc4Cl)C[C@H]32)nc1` as the compound, how does the INHIBITION read?
**A.** 93.1%

**Q.** `CC(=O)N1Cc2ccccc2OC2(CCN(C(=O)C3CC3)CC2)C1` was tested. Which INHIBITION did it give?
**A.** 37.8%

**Q.** For `CNC(=O)CN1CCCC12CCN(C(=O)c1ccsc1)CC2`, which INHIBITION is on record?
**A.** -0.937%

**Q.** With `Cc1ccccc1OC(C(=O)N1CCC2(CC1)CN(C)C(=O)O2)C(C)C` (stereo not given) as the compound, how does the INHIBITION read?
**A.** 41.5%

**Q.** For `Cc1noc(C)c1CN(C)C(=O)Nc1cnn(CC2CCCO2)c1` (stereo not given), which INHIBITION is on record?
**A.** 18.4%

**Q.** Which INHIBITION does the source give for `N#Cc1ccc(OCCN2CCn3c(nnc3C3CC3)C2)cc1` here?
**A.** 11.2%

**Q.** Which INHIBITION does the source give for `COC(=O)COc1ccc(-c2noc(C3CCCO3)n2)cc1` (stereo not given) here?
**A.** 8.59%

**Q.** With `Cc1cccc(OCCC(=O)N(C)CCC#N)c1C` as the compound, how does the INHIBITION read?
**A.** -33.2%

**Q.** How did the INHIBITION turn out when `O=C(C1CCCO1)N1CCC2(CC1)COCCN(Cc1ccncc1)C2` (stereo not given) was run?
**A.** 5.44%

**Q.** Which INHIBITION does the source give for `NC(=O)C1(Cc2ccc(-c3ccccc3)cc2)CCNC1` (stereo not given) here?
**A.** 52.7%

**Q.** For `Cc1nc(CN2CCCCC2CCc2cccs2)co1` (stereo not given), which INHIBITION is on record?
**A.** 24.9%

**Q.** With `c1ccc(C(Cn2cccn2)Nc2cnccn2)cc1` (stereo not given) as the compound, how does the INHIBITION read?
**A.** 31.2%

**Q.** `Cc1ncnc(NCC(C)N(C)c2ccccc2)c1C` (stereo not given) was tested. Which INHIBITION did it give?
**A.** 68.6%

**Q.** For `CCC(CC)C(=O)NCCc1ccn(-c2ccccc2)n1`, which INHIBITION is on record?
**A.** 15.6%

**Q.** `CCc1nnc2n1CCN(C(=O)CCc1ccc3c(c1)OCO3)C2` was tested. Which INHIBITION did it give?
**A.** 37.4%

**Q.** With `Cc1ccc2snc(C(=O)N3CCN(C(=O)NCCC(C)C)CC3)c2c1` as the compound, how does the INHIBITION read?
**A.** 28.4%

**Q.** How did the INHIBITION turn out when `Cc1occc1CN(C)C(=O)Nc1ccc(=O)n(C)c1` was run?
**A.** 44.3%

**Q.** `FC(F)(F)C1CCc2nnc(CNCc3cccs3)n2C1` (stereo not given) was tested. Which INHIBITION did it give?
**A.** 26%

**Q.** For `Cc1ccc(-c2nc(CN3CCN(S(=O)(=O)N(C)C)CC3)cs2)o1`, which INHIBITION is on record?
**A.** 52.1%

**Q.** `Cc1cccc(Nc2cc(C)nc(C3CCN(C(C)C)C3)n2)n1` (stereo not given) was tested. Which INHIBITION did it give?
**A.** 60.9%

**Q.** Which INHIBITION does the source give for `CNC(=O)c1cn[nH]c1C1CCCN1C(=O)c1ccccn1` (stereo not given) here?
**A.** -20.6%

**Q.** With `Cc1ccc(S(=O)(=O)NC(=O)C2(c3ccc(F)cc3)CCC2)c(C)c1` as the compound, how does the INHIBITION read?
**A.** 20%

**Q.** Which INHIBITION does the source give for `C1CCC(c2nn3c(C4CCCO4)nnc3s2)C1` (stereo not given) here?
**A.** 1.24%

**Q.** For `Cc1cc(C)nc(NC2CCCN(CCCc3ccccc3)C2)n1` (stereo not given), which INHIBITION is on record?
**A.** 31.1%

**Q.** For `O=C(Nc1nc(-c2ccccc2)ns1)N1CCC(CO)CC1`, which INHIBITION is on record?
**A.** -95.1%

**Q.** How did the INHIBITION turn out when `Cn1cccc1C(=O)N1CCn2nnc(COc3cccnc3)c2C1` was run?
**A.** -6.21%

**Q.** How did the INHIBITION turn out when `Cc1ccc(CN2CCC3(CC2)COCCN3S(C)(=O)=O)o1` was run?
**A.** 11.6%

**Q.** For `COCCNC(=O)C[C@@H]1COC[C@H]2CN(Cc3cccnc3)C[C@@H]12`, which INHIBITION is on record?
**A.** 40.5%

**Q.** For `NC(=O)c1csc(N2CCN(C3CCc4ccccc4C3)CC2)n1` (stereo not given), which INHIBITION is on record?
**A.** 47.6%

**Q.** With `CCOC(=O)C1CCN(C(=O)CN2CCCC2c2cc(C)no2)CC1` (stereo not given) as the compound, how does the INHIBITION read?
**A.** -15.1%

**Q.** For `O=C([C@H]1CC[C@@H]2[C@@H](CCN2Cc2nccs2)O1)N1CCOCC1`, which INHIBITION is on record?
**A.** -1.12%

**Q.** How did the INHIBITION turn out when `O=C(COc1cccc(Cl)c1)N1CCOCC1c1ncon1` (stereo not given) was run?
**A.** 7.12%
